Data published in PubChem BioAssay (EPA / NIEHS).
Results filed as inconclusive are left out. The source made the active and inactive calls. The calls were made as follows, unless noted: active = hit-call score of the fitted dose curve at least 0.9, where 1 is the maximum; inactive = score below 0.9.

Legend:
[1] = ATG_GAL4_TRANS: Attagene TRANS-FACTORIAL HepG2 Assay for GAL4 (Internal Marker) (AID 2282976; active = hit-call score of the fitted dose curve at least 0.9, where 1 is the maximum); details: HepG2 Attagene TRANS GAL4 internal marker reporter
Procedure, shortened: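 RT-PCR/capillary electrophoresis readout of reporter mRNA. HepG2, transient MRTU transfection (GAL4-UAS reporters), 24 h compound exposure. Background-control endpoint, positive direction vs DMSO baseline.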

[2] = target: Oxysterols receptor LXR-beta (Homo sapiens) (UniProt P55055); experiment: ATG_LXRb_TRANS: Attagene TRANS-FACTORIAL HepG2 Assay for human Liver X Receptor beta (LXRb) (AID 2282981; active = hit-call score of the fitted dose curve at least 0.9, where 1 is the maximum); details: HepG2 Attagene TRANS GAL4-LXRb reporter, mRNA
Procedure, shortened: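 HepG2 cells transiently transfected with multiple reporter transcription units carrying chimeric NR-Gal4 proteins acting on GAL4-UAS reporters; compound exposure 24 h. Reporter mRNA quantified by RT-PCR, 6-FAM labelling, HpaI digestion and capillary electrophoresis; gain of signal versus DMSO.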

[3] = target: Hepatocyte nuclear factor 4-alpha (Homo sapiens) (UniProt P41235); experiment: ATG_HNF4a_TRANS: Attagene TRANS-FACTORIAL HepG2 Assay for human Hepatocyte Nuclear Factor 4 alpha (HNF4a) (AID 2282982; active = hit-call score of the fitted dose curve at least 0.9, where 1 is the maximum); details: HepG2 HNF4a transactivation reporter, mRNA readout
Procedure, shortened: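 HepG2 cells transiently transfected with multiplexed GAL4-UAS reporter units responsive to chimeric NR-GAL4 proteins; compound exposure 24 h. Reporter mRNA quantified by RT-PCR, 6-FAM labelling, HpaI digestion and capillary electrophoresis; gain of signal versus DMSO baseline.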

[4] = ATG_M_06_TRANS: Attagene TRANS-FACTORIAL HepG2 Assay for M06 Transcription Factor (Internal Marker) (AID 2282983; active = hit-call score of the fitted dose curve at least 0.9, where 1 is the maximum); details: HepG2 Attagene TRANS M06 internal marker reporter
Procedure, shortened: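 After a 24 h chemical treatment of transfected HepG2, RNA underwent DNase I treatment, reverse transcription and reporter-specific PCR; labelled, HpaI-digested products were sized by capillary electrophoresis. Signal increase relative to DMSO defined activity.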

[5] = target: Transcriptional activator Myb (Homo sapiens) (UniProt P10242); experiment: ATG_Myb_CIS: Attagene CIS-FACTORIAL HepG2 Assay for human Myeloblastosis (Myb) Proto-Oncogene Transcription Factor (AID 2282986); details: HepG2 Attagene CIS-FACTORIAL Myb reporter transcription; actives raise or lower the signal
Procedure, shortened: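 Endogenous transcription factor activity at a Myb-responsive cis element is reported in human liver HepG2 cells after 24 h chemical treatment. Reporter mRNA is detected by RT-PCR and capillary electrophoresis fluorescence, with DMSO as baseline.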

[6] = target: Nuclear respiratory factor 1 (Homo sapiens) (UniProt Q16656); experiment: ATG_NRF1_CIS: Attagene CIS-FACTORIAL HepG2 Assay for human Nuclear Respiratory Factor 1 (NRF1) Orphan Gene (AID 2282987); details: HepG2 NRF1 cis-element reporter, Attagene multiplex; actives raise or lower the signal
Procedure, shortened: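 Human hepatoma HepG2 cells carrying transfected promoter-regulated reporter units were incubated with test chemicals for 24 h. Reporter transcripts were measured by RT-PCR plus capillary electrophoresis, and endpoints derived by bidirectional fitting with DMSO as baseline.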

[7] = ATG_NFI_CIS: Attagene CIS-FACTORIAL HepG2 Assay for human Nuclear Factor I (NFI) (AID 2282989); details: HepG2 cis-regulatory reporter, NFI response element transcription; actives raise or lower the signal
Procedure, shortened: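 Cells: human liver HepG2, transiently transfected with promoter-regulated reporter transcription units. Exposure 24 h. Detection: fluorescent RT-PCR products separated by capillary electrophoresis, normalised to DMSO negative control.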

[8] = target: Myc proto-oncogene protein (Homo sapiens) (UniProt P01106); experiment: ATG_Myc_CIS: Attagene CIS-FACTORIAL HepG2 Assay for human Myelocytomatosis (Myc) Proto-Oncogene Transcription Factor (AID 2282990); details: HepG2, Attagene cis-reporter transcription factor activity; actives raise or lower the signal
Procedure, shortened: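 HepG2 cells transiently transfected with multiple cis-promoter-driven reporter transcription units, so endogenous TF activity is read. After 24 h compound exposure, reporter mRNA was quantified by RT-PCR, 6-FAM labelling, HpaI digestion and capillary electrophoresis; bidirectional fit versus DMSO.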

[9] = ATG_NF_kB_CIS: Attagene CIS-FACTORIAL HepG2 Assay for human Nuclear Factor Kappa B (NF-kB) (AID 2282991); details: HepG2 Attagene cis-factorial NF-kB reporter mRNA; actives raise or lower the signal
Procedure, shortened: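 Multiplexed cis-reporter assay in transiently transfected HepG2. 24 h treatment; RNA isolated, RT-PCR, labelled fragments resolved by CE. DMSO baseline.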

[10] = ATG_NRF2_ARE_CIS: Attagene CIS-FACTORIAL HepG2 Assay for human Nuclear Factor Erythroid 2 Related Factor 2 (NFR2) response to Antioxidant Response Elements (ARE) (AID 2282992); details: HepG2 Attagene ARE/NRF2 reporter, transcription factor activity; actives raise or lower the signal;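 as to AC50: reporter mRNA level measured by RT-PCR and capillary electrophoresis fluorescence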
Procedure, shortened: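 Cis-factorial assay: transfected HepG2 reporter library, 24 h dosing, mRNA readout via RT-PCR/CE; DMSO-referenced bidirectional analysis.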

[11] = ATG_Oct_MLP_CIS: Attagene CIS-FACTORIAL HepG2 Assay for human Octamer-Binding Transcription Factor (Oct) (AID 2282993); details: HepG2 Attagene cis-factorial Oct reporter, mRNA; actives raise or lower the signal
Procedure, shortened: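 HepG2, transient MRTU transfection, cis promoter elements; 24 h dosing; RT-PCR/CE fluorescence read-out of reporter mRNA; fit both directions vs DMSO.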

[12] = target: Cellular tumor antigen p53 (Homo sapiens) (UniProt P04637); experiment: ATG_p53_CIS: Attagene CIS-FACTORIAL HepG2 Assay for human p53 Transcription Factor (AID 2282994); details: HepG2 p53 cis-element reporter, Attagene mRNA; actives raise or lower the signal
Procedure, shortened: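 Using HepG2 hepatoma cells carrying cis-acting multiplexed reporters, mRNA induction is detected after a 24 h exposure. Gain- and loss-of-signal responses are fitted relative to DMSO-treated cells.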

[13] = BSK_3C_TissueFactor: BioMAP Diversity Plus: 3C Assay for Tissue Factor Biomarker Activity (AID 2282997); details: BioMAP 3C HUVEC, tissue factor biomarker readout; actives raise or lower the signal
Procedure, shortened: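 Human vascular primary cells (umbilical vein endothelium) received test chemical; Tissue Factor was determined by ELISA at 24 h, and both gain and loss of signal versus DMSO were fitted.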

[14] = BSK_3C_uPAR: BioMAP Diversity Plus: 3C Assay for Urokinase-type plasminogen activator receptor (uPAR) Biomarker Activity (AID 2282998); details: BioMAP 3C HUVEC, uPAR biomarker ELISA; actives raise or lower the signal
Procedure, shortened: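 A multiplexed primary-cell system built on human umbilical vein endothelium was used, with chemical present for 24 h before reading. Cell-surface uPAR was detected by ELISA; signal change in either direction counted against DMSO.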

[15] = target: Estrogen-related receptor gamma (Homo sapiens) (UniProt P62508); experiment: ATG_ERRg_TRANS: Attagene TRANS-FACTORIAL HepG2 Assay for human Estrogen-Related Receptor gamma (ERRg) (AID 2282977; active = hit-call score of the fitted dose curve at least 0.9, where 1 is the maximum;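 also: hits increase reporter signal over DMSO so potencies reflect activators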); details: HepG2 Attagene TRANS reporter, ERRg transactivation
Procedure, shortened: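 Transient HepG2 transfectants, 24 h compound exposure, GAL4-UAS reporter mRNA by RT-PCR/6-FAM labelling/capillary electrophoresis; positive direction vs DMSO.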

[16] = target: Bile acid receptor (Homo sapiens) (UniProt Q96RI1); experiment: ATG_FXR_TRANS: Attagene TRANS-FACTORIAL HepG2 Assay for Farnesoid X Receptor (FXR) (AID 2282979; active = hit-call score of the fitted dose curve at least 0.9, where 1 is the maximum;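 also: hits raise reporter mRNA above DMSO so AC50 marks FXR activation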); details: HepG2 Attagene TRANS FXR-GAL4 reporter transcription
Procedure, shortened: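 Read-out: fluorescent reporter transcripts quantified by capillary electrophoresis after RT-PCR of total RNA. Source cells were HepG2 transiently carrying chimeric NR-GAL4 plus GAL4-UAS reporter units, dosed 24 h. Activity fitted upward relative to DMSO baseline.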

[17] = target: Glucocorticoid receptor (Homo sapiens) (UniProt P04150); experiment: ATG_GR_TRANS: Attagene TRANS-FACTORIAL HepG2 Assay for human Glucocorticoid Receptor (GR) (AID 2282978; active = hit-call score of the fitted dose curve at least 0.9, where 1 is the maximum;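 also: activators score as hits since higher reporter transcript over DMSO is fitted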); details: HepG2 Attagene TRANS GR reporter, mRNA transcription
Procedure, shortened: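 Multiplexed TRANS reporter system, HepG2; 24 h exposure; RNA → oligo(dT) RT → reporter-specific PCR → 6-FAM primer extension → HpaI cut → CE fluorescence. Gain-of-signal vs DMSO.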

[18] = ATG_M_32_TRANS: Attagene TRANS-FACTORIAL HepG2 Assay for M32 Transcription Factor (Internal Marker) (AID 2282984; active = hit-call score of the fitted dose curve at least 0.9, where 1 is the maximum;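 also: transcript level of a background control reporter unit measured by RT-PCR and capillary electrophoresis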); details: HepG2 Attagene TRANS M32 internal marker reporter
Procedure, shortened: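 HepG2 cells transiently transfected with multiple GAL4-UAS reporter transcription units, dosed for 24 hours; reporter mRNA quantified by RT-PCR, 6-FAM primer extension, HpaI digestion and capillary electrophoresis. Gain-of-signal fitted versus DMSO baseline; internal background-control marker.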

[19] = target: Nuclear receptor subfamily 4 group A member 2 (Homo sapiens) (UniProt P43354); experiment: ATG_NURR1_TRANS: Attagene TRANS-FACTORIAL HepG2 Assay for human Nuclear Receptor Related Protein 1 (NURR1) (AID 2282985; active = hit-call score of the fitted dose curve at least 0.9, where 1 is the maximum); details: HepG2 Attagene TRANS reporter, mRNA readout
Procedure, shortened: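 HepG2 cells transiently transfected with GAL4-UAS reporter units and chimeric NR-Gal4 constructs; chemical exposure 24 h. Reporter mRNA quantified by RT-PCR, fluorescent labelling and capillary electrophoresis; gain of signal fitted relative to DMSO baseline.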

[20] = target: Oxysterols receptor LXR-alpha (Homo sapiens) (UniProt Q13133); experiment: ATG_LXRa_TRANS: Attagene TRANS-FACTORIAL HepG2 Assay for human Liver X Receptor alpha (LXRa) (AID 2282980; active = hit-call score of the fitted dose curve at least 0.9, where 1 is the maximum); details: HepG2 Attagene TRANS reporter, LXRa transactivation
Procedure, shortened: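 Read-out: reporter transcript levels by RT-PCR plus capillary electrophoresis, fluorescence intensity. Transiently transfected HepG2, exogenous NR-GAL4 chimera, GAL4-UAS reporters; 24 h compound exposure. Activity = increase over DMSO negative control.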

Measured: AC50

Chain of Bile acid receptor (Homo sapiens) (Q96RI1 whole entry, looked up, the tested form may be a part): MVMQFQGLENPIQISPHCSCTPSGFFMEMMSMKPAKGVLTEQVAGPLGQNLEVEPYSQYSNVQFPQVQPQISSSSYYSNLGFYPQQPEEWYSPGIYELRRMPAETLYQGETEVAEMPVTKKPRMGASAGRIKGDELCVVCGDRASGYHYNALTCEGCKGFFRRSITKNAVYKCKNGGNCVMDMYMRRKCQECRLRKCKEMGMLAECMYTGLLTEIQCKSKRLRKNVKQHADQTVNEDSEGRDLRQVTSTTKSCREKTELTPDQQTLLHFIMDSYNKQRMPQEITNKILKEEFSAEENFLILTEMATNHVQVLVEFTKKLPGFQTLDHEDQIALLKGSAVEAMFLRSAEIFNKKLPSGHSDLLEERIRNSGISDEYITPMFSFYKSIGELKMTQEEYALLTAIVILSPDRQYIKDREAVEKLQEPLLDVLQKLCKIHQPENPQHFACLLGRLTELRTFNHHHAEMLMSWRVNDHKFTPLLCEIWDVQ
Chain of Nuclear receptor subfamily 4 group A member 2 (Homo sapiens) (P43354 whole entry, looked up, the tested form may be a part): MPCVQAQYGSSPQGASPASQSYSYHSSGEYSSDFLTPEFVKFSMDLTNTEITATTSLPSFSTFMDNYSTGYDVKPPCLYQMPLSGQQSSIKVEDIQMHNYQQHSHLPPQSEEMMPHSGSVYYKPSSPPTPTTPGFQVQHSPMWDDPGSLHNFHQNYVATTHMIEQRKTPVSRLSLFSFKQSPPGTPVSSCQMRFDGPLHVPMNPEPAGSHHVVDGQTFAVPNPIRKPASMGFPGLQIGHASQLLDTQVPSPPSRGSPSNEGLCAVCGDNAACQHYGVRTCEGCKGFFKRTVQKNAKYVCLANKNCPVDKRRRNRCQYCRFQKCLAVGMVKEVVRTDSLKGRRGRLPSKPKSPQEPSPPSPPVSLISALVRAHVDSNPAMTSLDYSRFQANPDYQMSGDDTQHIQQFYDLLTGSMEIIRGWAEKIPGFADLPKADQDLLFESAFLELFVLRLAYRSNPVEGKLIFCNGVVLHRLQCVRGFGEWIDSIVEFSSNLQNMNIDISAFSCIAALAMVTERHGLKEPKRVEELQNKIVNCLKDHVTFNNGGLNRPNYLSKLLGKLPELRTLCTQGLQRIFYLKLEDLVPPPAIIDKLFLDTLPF
Chain of Transcriptional activator Myb (Homo sapiens) (P10242 whole entry, looked up): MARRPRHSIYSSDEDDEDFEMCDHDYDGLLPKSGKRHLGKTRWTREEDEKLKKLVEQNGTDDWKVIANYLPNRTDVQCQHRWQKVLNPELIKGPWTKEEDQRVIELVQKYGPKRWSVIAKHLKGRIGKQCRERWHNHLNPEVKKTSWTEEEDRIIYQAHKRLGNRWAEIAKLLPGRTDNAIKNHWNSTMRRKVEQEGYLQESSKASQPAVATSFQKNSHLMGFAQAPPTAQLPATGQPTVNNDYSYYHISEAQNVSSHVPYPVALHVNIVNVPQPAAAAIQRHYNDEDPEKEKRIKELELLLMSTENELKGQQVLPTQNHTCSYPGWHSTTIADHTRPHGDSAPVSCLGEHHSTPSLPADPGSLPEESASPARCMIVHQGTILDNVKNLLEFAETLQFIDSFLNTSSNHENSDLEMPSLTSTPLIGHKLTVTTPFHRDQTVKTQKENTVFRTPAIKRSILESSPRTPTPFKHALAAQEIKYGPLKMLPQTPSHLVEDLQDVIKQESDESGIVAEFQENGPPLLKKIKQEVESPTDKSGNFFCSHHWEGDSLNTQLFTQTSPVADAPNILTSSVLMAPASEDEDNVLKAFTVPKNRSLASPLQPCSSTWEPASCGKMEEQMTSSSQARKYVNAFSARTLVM
Chain of Cellular tumor antigen p53 (Homo sapiens) (P04637 whole entry, looked up): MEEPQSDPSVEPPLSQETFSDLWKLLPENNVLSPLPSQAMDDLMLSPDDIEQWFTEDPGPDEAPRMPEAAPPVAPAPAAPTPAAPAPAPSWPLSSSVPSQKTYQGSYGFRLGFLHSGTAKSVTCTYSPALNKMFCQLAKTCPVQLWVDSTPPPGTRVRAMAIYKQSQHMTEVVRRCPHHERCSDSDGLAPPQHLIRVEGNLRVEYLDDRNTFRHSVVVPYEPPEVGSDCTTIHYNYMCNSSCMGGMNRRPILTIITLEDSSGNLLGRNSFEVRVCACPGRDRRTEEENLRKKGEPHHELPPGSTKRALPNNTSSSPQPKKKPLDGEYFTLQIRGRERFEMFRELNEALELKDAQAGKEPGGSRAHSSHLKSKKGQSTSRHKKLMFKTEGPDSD
Chain of Nuclear respiratory factor 1 (Homo sapiens) (Q16656 whole entry, looked up): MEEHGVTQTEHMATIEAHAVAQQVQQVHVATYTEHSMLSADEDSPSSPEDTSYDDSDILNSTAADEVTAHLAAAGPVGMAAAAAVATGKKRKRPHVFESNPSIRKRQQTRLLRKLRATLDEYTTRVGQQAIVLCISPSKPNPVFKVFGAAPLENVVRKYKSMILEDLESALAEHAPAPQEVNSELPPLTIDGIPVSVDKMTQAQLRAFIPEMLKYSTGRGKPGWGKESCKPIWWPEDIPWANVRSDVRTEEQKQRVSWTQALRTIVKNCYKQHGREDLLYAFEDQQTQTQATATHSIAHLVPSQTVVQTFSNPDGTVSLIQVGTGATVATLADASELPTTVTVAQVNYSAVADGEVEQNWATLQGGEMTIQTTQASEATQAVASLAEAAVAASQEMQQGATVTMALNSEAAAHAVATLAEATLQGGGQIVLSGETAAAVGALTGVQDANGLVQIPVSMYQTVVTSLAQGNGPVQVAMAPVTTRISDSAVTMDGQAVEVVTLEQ
Chain of Oxysterols receptor LXR-beta (Homo sapiens) (P55055 whole entry, looked up, the tested form may be a part): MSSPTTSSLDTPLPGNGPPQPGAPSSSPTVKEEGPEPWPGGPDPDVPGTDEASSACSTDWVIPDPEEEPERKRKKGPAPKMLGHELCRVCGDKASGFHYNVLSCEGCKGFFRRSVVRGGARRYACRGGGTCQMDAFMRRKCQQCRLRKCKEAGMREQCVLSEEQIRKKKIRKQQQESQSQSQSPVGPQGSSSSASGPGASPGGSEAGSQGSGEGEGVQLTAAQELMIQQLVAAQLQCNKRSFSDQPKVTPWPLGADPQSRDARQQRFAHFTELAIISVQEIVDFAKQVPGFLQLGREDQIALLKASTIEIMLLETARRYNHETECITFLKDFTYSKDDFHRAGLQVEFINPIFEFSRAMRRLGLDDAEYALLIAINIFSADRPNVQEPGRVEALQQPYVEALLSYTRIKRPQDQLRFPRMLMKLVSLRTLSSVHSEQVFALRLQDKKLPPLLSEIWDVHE
Chain of Myc proto-oncogene protein (Homo sapiens) (P01106 whole entry, looked up): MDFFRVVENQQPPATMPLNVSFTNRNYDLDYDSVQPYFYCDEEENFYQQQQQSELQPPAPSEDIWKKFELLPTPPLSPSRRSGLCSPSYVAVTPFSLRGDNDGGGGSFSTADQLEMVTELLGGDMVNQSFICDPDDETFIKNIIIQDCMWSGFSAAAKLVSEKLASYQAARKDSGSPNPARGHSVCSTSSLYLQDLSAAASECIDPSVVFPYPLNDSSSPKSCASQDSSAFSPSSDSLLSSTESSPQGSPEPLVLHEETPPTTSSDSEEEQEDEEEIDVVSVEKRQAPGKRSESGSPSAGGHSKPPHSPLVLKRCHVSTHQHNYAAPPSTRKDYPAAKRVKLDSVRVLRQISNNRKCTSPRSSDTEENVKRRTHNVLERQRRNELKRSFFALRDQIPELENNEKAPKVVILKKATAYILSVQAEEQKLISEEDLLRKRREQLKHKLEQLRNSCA
Chain of Glucocorticoid receptor (Homo sapiens) (P04150 whole entry, looked up): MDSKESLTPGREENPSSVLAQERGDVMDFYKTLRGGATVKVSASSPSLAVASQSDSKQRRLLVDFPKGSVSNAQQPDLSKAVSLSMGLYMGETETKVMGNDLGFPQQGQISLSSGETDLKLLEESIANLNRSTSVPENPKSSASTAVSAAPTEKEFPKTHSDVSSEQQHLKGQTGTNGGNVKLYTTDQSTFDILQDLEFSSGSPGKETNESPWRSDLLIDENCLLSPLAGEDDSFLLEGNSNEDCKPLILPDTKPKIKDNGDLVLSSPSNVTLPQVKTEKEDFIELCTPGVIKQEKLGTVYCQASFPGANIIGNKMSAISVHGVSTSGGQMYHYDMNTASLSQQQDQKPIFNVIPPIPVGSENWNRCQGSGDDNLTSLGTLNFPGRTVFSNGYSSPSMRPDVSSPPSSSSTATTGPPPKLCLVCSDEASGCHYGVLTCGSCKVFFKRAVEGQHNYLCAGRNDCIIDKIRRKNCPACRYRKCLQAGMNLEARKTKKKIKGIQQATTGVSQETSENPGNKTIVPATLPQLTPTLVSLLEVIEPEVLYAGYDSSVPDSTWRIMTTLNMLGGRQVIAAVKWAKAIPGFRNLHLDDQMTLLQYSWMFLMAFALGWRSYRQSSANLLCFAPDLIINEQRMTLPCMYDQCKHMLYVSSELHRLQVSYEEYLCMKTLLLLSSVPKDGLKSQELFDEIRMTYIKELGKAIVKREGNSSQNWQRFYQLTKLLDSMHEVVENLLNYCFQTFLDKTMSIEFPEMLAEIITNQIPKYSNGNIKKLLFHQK
Chain of Oxysterols receptor LXR-alpha (Homo sapiens) (Q13133 whole entry, looked up, the tested form may be a part): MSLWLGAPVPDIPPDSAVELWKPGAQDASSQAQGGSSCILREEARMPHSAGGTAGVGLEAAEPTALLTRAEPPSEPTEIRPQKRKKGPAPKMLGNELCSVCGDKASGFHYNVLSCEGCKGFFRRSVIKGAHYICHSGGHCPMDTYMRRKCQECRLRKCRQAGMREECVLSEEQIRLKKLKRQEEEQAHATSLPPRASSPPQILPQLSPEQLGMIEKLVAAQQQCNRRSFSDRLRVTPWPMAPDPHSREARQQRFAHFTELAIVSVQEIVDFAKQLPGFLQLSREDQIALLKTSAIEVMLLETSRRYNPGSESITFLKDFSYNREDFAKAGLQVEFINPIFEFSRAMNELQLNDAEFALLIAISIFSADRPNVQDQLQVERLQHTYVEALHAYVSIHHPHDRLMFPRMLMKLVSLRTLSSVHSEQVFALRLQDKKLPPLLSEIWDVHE

CCC1(c2ccccc2)C(=O)N=C(O)NC1=O (configuration not stated)
not listed: [15] | [16] | [17] | [18] | [19] | [20]
inactive: all other assays above

O=[N+]([O-])c1ccc(Cl)c(Cl)c1
active: [10] 100 µM
not listed: [1] | [2] | [3] | [12] | [17] | [18] | [19] | [20]
inactive: all other assays above

C=C(C)C(=O)OCC1CO1 (configuration not stated)
active: [10] 42.9 µM
not listed: [2] | [13] | [14] | [15] | [16] | [20]
inactive: all other assays above

O=[N+]([O-])c1cc(Cl)ccc1Cl
not listed: [1] | [2] | [3] | [13] | [14] | [15] | [19]
inactive: all other assays above

Cc1ccc(O)cc1C
inactive: [1] | [5] | [8] | [11] | [13] | [14]

Cc1ccc([N+](=O)[O-])cc1C
not listed: [2] | [3] | [12] | [15] | [17] | [19] | [20]
inactive: all other assays above

O=c1ssc(Cl)c1Cl
active: [6] 33.4 µM | [8] 33.4 µM | [9] 45 µM | [10] 1.08 µM | [11] 51.6 µM | [13] 5.68 µM | [14] 6.09 µM
inactive: [15] | [20] | [4] | [18] | [5] | [7]

CCCCC(CC)COC(=O)c1c(Br)c(Br)c(Br)c(Br)c1C(=O)OCC(CC)CCCC (configuration not stated)
active: [17] 14.1 µM
not listed: [1] | [3] | [12] | [15] | [18] | [19]
inactive: all other assays above

Cn1[nH]nnc1=S
not listed: [3] | [12] | [13] | [14] | [15] | [17] | [20]
inactive: all other assays above

OCC(F)(F)OC(F)(F)C(F)(F)OC(F)(F)C(F)(F)OC(F)(F)CO
active: [10] 33.2 µM | [12] 29.8 µM
not listed: [1] | [2] | [3] | [15] | [18]
inactive: all other assays above
